Results as given in PubChem BioAssay (EPA / NIEHS).
Inconclusive results are not listed. Activity calls are given as the source filed them. How the source made its calls: active means hit-call score of the fitted dose curve at least 0.9, where 1 is the maximum; inconclusive means response in the unintended direction; inactive means score below 0.9.

Target: Oxysterols receptor LXR-beta (Homo sapiens) (UniProt P55055)
Assay: ATG_LXRb_TRANS: Attagene TRANS-FACTORIAL HepG2 Assay for human Liver X Receptor beta (LXRb) (AID 2282981)
Details: HepG2 Attagene TRANS GAL4-LXRb reporter, mRNA
Method in brief: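 Liver-derived HepG2 cells transfected with Gal4-responsive reporters were dosed for 24 h. Activation was scored as rise in reporter mRNA, by RT-PCR and capillary electrophoresis, above DMSO baseline.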

Chain of Oxysterols receptor LXR-beta (Homo sapiens) (P55055 whole entry, looked up): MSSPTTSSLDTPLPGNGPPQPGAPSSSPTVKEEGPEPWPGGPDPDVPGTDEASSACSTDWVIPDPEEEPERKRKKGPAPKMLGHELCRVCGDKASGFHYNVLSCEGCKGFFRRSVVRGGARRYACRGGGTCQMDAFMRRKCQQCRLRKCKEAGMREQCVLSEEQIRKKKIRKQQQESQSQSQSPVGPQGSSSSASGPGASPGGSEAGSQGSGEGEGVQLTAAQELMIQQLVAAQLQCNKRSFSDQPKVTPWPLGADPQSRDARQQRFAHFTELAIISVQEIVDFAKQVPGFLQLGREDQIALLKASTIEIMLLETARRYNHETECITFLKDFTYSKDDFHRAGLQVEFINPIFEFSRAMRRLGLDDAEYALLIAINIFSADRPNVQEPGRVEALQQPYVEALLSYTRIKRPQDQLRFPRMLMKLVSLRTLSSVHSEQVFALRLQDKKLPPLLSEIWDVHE

Compound	outcome
C=Cc1ccc(C)cc1	inactive
CC(=O)C1(C)CC2=C(CCCC2(C)C)CC1C (stereo unspecified)	inactive
C=CC(=O)OCCCC	inactive
CC1=NN(c2ccc(S(=O)(=O)O)cc2)C(=O)C1	inactive

Target: Hepatocyte nuclear factor 4-alpha (Homo sapiens) (UniProt P41235)
Sequence (P41235 whole entry, looked up): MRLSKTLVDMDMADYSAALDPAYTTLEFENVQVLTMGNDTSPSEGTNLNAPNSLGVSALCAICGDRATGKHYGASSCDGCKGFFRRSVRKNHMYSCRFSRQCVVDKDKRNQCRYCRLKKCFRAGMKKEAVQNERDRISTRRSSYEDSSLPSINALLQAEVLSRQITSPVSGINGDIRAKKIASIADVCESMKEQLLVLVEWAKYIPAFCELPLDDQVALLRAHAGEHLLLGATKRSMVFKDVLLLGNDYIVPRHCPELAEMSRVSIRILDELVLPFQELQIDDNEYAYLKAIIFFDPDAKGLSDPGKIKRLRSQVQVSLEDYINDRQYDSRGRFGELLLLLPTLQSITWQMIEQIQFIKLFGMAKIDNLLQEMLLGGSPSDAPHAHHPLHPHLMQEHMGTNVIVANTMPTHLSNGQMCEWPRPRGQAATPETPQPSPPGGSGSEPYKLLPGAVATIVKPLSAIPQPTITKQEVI
Assay: ATG_HNF4a_TRANS: Attagene TRANS-FACTORIAL HepG2 Assay for human Hepatocyte Nuclear Factor 4 alpha (HNF4a) (AID 2282982)
Details: HepG2 HNF4a transactivation reporter, mRNA readout
Method in brief: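 Using HepG2 liver cells transfected with GAL4-UAS reporter units, chemical-induced mRNA increases were assessed after 24 hours. Fluorescent RT-PCR fragments were separated by capillary electrophoresis and compared with DMSO negative controls.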

Compound	outcome
CC(C)Nc1nc(N)nc(Cl)n1	inactive
CCOc1ccc(NC(=O)CC(C)O)cc1 (stereo unspecified)	inactive
COC(=O)c1ccc([N+](=O)[O-])cc1	inactive
C=C(C)CNCC	inactive
CCCC(O)C(O)CO (stereo unspecified)	inactive
CN1C(=O)c2ccccc2C1=O	inactive
C=C(C)C(=O)OCCOCCOCCOCCOC(=O)C(=C)C	inactive
CC(=O)Nc1ccc(C(=O)CCl)cc1	inactive
OC[C@H]1O[C@@H]2O[C@H]3[C@H](O)[C@@H](O)[C@@H](O[C@H]4[C@H](O)[C@@H](O)[C@@H](O[C@H]5[C@H](O)[C@@H](O)[C@@H](O[C@H]6[C@H](O)[C@@H](O)[C@@H](O[C@H]7[C@H](O)[C@@H](O)[C@@H](O[C@H]8[C@H](O)[C@@H](O)[C@@H](O[C@H]9[C@H](O)[C@@H](O)[C@@H](O[C@H]1[C@H](O)[C@H]2O)O[C@@H]9CO)O[C@@H]8CO)O[C@@H]7CO)O[C@@H]6CO)O[C@@H]5CO)O[C@@H]4CO)O[C@@H]3CO	inactive
CCCCCCOC(=O)C(C)C	inactive
N#Cc1ccc(CC(=O)c2cccc(C(F)(F)F)c2)cc1	inactive
O=C(O)c1cccnc1C(=O)O	inactive
CCO/C=C1\N=C(c2ccccc2)OC1=O	inactive
C[N+](C)(C)CCCCCC[N+](C)(C)C	inactive
Nc1ccc(NCCO)c([N+](=O)[O-])c1	inactive
CCCC(C)=O	inactive
CS(C)=O	inactive
C=CCOC(=O)CCCCCC	inactive
Nc1ccn([C@H]2CS[C@@H](CO)O2)c(=O)n1	inactive
O=P(O)(O)O	inactive
Cc1c(Cl)cccc1[N+](=O)[O-]	inactive
CCCCC(CC)COC(C)=O (stereo unspecified)	inactive
CCCN(CCC)S(=O)(=O)c1ccc(C(=O)O)cc1	inactive
CCCCCCOCCOCCO	inactive
CCOc1ccc(NC(=O)CC(C)=O)cc1	inactive
CC1(C)O[C@@H]2[C@@H](CO[C@@]3(COS(N)(=O)=O)OC(C)(C)O[C@@H]23)O1	inactive
Cc1ccc2c(c1)C(=O)OC2=O	inactive
Nc1ccc(Cl)c([N+](=O)[O-])c1	inactive

Test system: not listed separately
Assay: ATG_M_06_TRANS: Attagene TRANS-FACTORIAL HepG2 Assay for M06 Transcription Factor (Internal Marker) (AID 2282983);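 further: reporter transcript level by RT-PCR then capillary electrophoresis fluorescence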
Details: HepG2 Attagene TRANS M06 internal marker reporter
Method in brief: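 mRNA levels of a reporter transcript, quantified as FAM fluorescence on capillary electrophoresis, served as readout. HepG2 cells expressing exogenous GAL4-chimera reporter constructs were exposed for 24 h. Gain of signal over DMSO was evaluated.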

Compound	outcome
CC(C)Nc1nc(N)nc(Cl)n1	inactive
Cc1ccc(OC(=O)c2ccccc2O)cc1	inactive
COC(=O)c1ccc([N+](=O)[O-])cc1	inactive
C=C(C)CNCC	inactive
CN1C(=O)c2ccccc2C1=O	inactive
C=C(C)C(=O)OCCOCCOCCOCCOC(=O)C(=C)C	inactive
CC(=O)Nc1ccc(C(=O)CCl)cc1	inactive
CCCCCCOC(=O)C(C)C	inactive
N#Cc1ccc(CC(=O)c2cccc(C(F)(F)F)c2)cc1	inactive
CCc1ccc(O)cc1	inactive
C[N+](C)(C)CCCCCC[N+](C)(C)C	inactive
Nc1ccc(NCCO)c([N+](=O)[O-])c1	inactive
CCCC(C)=O	inactive
C=CCOC(=O)CCCCCC	inactive
Nc1ccn([C@H]2CS[C@@H](CO)O2)c(=O)n1	inactive
O=P(O)(O)O	inactive
CCCOC(=O)c1c(Cl)c(Cl)c(Cl)c(Cl)c1C(=O)OCCC	inactive
CC(C)(N=C=O)c1cccc(C(C)(C)N=C=O)c1	inactive
CCCCCCOCCOCCO	inactive
CCOc1ccc(NC(=O)CC(C)=O)cc1	inactive
CC1(C)O[C@@H]2[C@@H](CO[C@@]3(COS(N)(=O)=O)OC(C)(C)O[C@@H]23)O1	inactive
CC(C)CCCCCCCCCCCCCCC(=O)O	inactive
CCOC(=O)C1OC1c1ccccc1 (stereo unspecified)	inactive
Nc1ccc(Cl)c([N+](=O)[O-])c1	inactive

Test system: not listed separately
Assay: ATG_M_32_TRANS: Attagene TRANS-FACTORIAL HepG2 Assay for M32 Transcription Factor (Internal Marker) (AID 2282984);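 further: transcript level of a background control reporter unit measured by RT-PCR and capillary electrophoresis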
Details: HepG2 Attagene TRANS M32 internal marker reporter
Method in brief: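 Fluorescence-detected mRNA induction, HepG2 liver cells, 24 h after dosing. Multiple GAL4-UAS reporter units introduced by transient transfection; background-control endpoint analysed for gain of signal against DMSO.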

Compound	outcome
C=Cc1ccc(C)cc1	inactive
Cc1ccc(OC(=O)c2ccccc2O)cc1	inactive
COC(=O)c1ccc([N+](=O)[O-])cc1	inactive
C=C(C)CNCC	inactive
N#Cc1ccc(CC(=O)c2cccc(C(F)(F)F)c2)cc1	inactive
O=C(O)c1cccnc1C(=O)O	inactive
C=CC(=O)OCCCC	inactive
CCc1ccc(O)cc1	inactive
CC1=NN(c2ccc(S(=O)(=O)O)cc2)C(=O)C1	inactive
C=CCOC(=O)CCCCCC	inactive
CCCOC(=O)c1c(Cl)c(Cl)c(Cl)c(Cl)c1C(=O)OCCC	inactive
CC(C)(N=C=O)c1cccc(C(C)(C)N=C=O)c1	inactive
CCCN(CCC)S(=O)(=O)c1ccc(C(=O)O)cc1	inactive
CCCCCCOCCOCCO	inactive
CCOc1ccc(NC(=O)CC(C)=O)cc1	inactive
CC(C)CCCCCCCCCCCCCCC(=O)O	inactive
CCOC(=O)C1OC1c1ccccc1 (stereo unspecified)	inactive
Cc1ccc2c(c1)C(=O)OC2=O	inactive
Nc1ccc(Cl)c([N+](=O)[O-])c1	inactive

Target: Nuclear receptor subfamily 4 group A member 2 (Homo sapiens) (UniProt P43354)
Sequence (P43354 whole entry, looked up): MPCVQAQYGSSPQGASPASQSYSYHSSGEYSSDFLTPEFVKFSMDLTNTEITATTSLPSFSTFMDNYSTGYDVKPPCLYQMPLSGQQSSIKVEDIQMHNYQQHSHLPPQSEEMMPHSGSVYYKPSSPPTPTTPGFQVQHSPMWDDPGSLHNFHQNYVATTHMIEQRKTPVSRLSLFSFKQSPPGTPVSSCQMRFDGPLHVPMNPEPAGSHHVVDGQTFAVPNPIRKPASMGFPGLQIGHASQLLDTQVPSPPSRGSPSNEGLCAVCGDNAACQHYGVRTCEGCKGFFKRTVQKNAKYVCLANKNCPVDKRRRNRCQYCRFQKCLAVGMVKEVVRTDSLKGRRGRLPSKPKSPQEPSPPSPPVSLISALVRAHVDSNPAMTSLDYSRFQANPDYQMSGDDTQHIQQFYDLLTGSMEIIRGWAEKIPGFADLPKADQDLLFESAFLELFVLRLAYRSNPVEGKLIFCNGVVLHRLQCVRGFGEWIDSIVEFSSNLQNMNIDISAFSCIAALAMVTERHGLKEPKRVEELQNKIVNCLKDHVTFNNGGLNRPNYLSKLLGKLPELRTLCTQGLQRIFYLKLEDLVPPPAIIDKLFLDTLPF
Assay: ATG_NURR1_TRANS: Attagene TRANS-FACTORIAL HepG2 Assay for human Nuclear Receptor Related Protein 1 (NURR1) (AID 2282985)
Details: HepG2 Attagene TRANS reporter, mRNA readout
Method in brief: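 Chimeric NR-Gal4 proteins were expressed in human HepG2 cells bearing GAL4-UAS reporter units, and induced reporter mRNA was quantified 24 h post-dosing by RT-PCR and capillary electrophoresis.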

Compound	outcome	AC50
CC(C)Nc1nc(N)nc(Cl)n1	inactive	–
CCOc1ccc(NC(=O)CC(C)O)cc1 (stereo unspecified)	inactive	–
Cc1ccc(OC(=O)c2ccccc2O)cc1	inactive	–
COC(=O)c1ccc([N+](=O)[O-])cc1	inactive	–
C=C(C)CNCC	inactive	–
CN1C(=O)c2ccccc2C1=O	inactive	–
CC(=O)Nc1ccc(C(=O)CCl)cc1	inactive	–
N#Cc1ccc(CC(=O)c2cccc(C(F)(F)F)c2)cc1	–	100 µM (active)
CCc1ccc(O)cc1	inactive	–
CCO/C=C1\N=C(c2ccccc2)OC1=O	inactive	–
C[N+](C)(C)CCCCCC[N+](C)(C)C	inactive	–
Nc1ccc(NCCO)c([N+](=O)[O-])c1	inactive	–
CCCC(C)=O	inactive	–
C=CCOC(=O)CCCCCC	inactive	–
O=P(O)(O)O	inactive	–
CCCOC(=O)c1c(Cl)c(Cl)c(Cl)c(Cl)c1C(=O)OCCC	inactive	–
CC(C)(N=C=O)c1cccc(C(C)(C)N=C=O)c1	inactive	–
CC1(C)O[C@@H]2[C@@H](CO[C@@]3(COS(N)(=O)=O)OC(C)(C)O[C@@H]23)O1	inactive	–
CC(C)CCCCCCCCCCCCCCC(=O)O	inactive	–
CCOC(=O)C1OC1c1ccccc1 (stereo unspecified)	inactive	–
Nc1ccc(Cl)c([N+](=O)[O-])c1	inactive	–
